MCF10A rerep – inducers of DNA re-replication in MCF 10A breast cells; MCF 10A DNA re-replication, Hoechst nuclear intensity, 48 h; Potency, µM (highest dose often 46.1 µM), without a hit: at the highest dose activity, positive = re-replication, most hits filed as activators; 2.9% of 350,000 active; AID 624296; note: potency is the fitted concentration of half-maximal effect; % of control where 0% means no effect; nearly all actives have a fitted effect of over 50% in size
SW480 rereplic – induces DNA re-replication in SW480 colon adenocarcinoma cells. SW480 DNA re-replication, Hoechst DNA content imaging, 48 h. Potency, µM (titrated, usually from 46.1 µM), without a hit: at the top dose re-replication activation, actives largely listed as activators. 1.8% of 340,000 active. AID 624297; note: potency is the fitted concentration of half-maximal effect; % of control where 0% means no effect; nearly all actives have a fitted effect of over 55% in size
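Compounds, transferred as 23 nL by pin tool, were incubated with cells for 48 hr; DNA content per nucleus was then quantified by Hoechst staining and fluorescence plate imaging.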
Chronic BCR inh – chronic active BCR signaling inhibition; Potency, µM (doses to about 46.1 µM), without a hit: at the top dose activity change, negative = inhibition, most hits filed as inhibitors; AID 493014; ABC-DLBCL IkBa-CBG/CBR reporter, luminescence ratio, 4 h; 0.05% of 340,000 active; active = well fitted inhibition curve with a large enough effect in the signal ratio, with a control signal flat, not every such curve was filed as active; inconclusive = small, poorly fitted or top-dose-only effect, or effect the other way, or a change in a side signal; the % refers to the signal ratio;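 note: potency is the fitted concentration of half-maximal effect; plate controls were basal doxycycline-induced cells for no effect and cells given 10 µM MG132 for full effect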
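Cell line TMD8 (human ABC DLBCL), stably expressing tet-inducible CBG68-IkBa fusion and CBR; IMDM/0.5% FBS; cpd up to 46 uM; dox induction, 4 h, 37C/5% CO2; dual luminescence; green/red ratio; MG132 control.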
IL1B secr inh – inhibitors of inflammasome signaling (IL-1 beta secretion). AID 743279. THP-1 LPS/ATP IL-1B secretion, AlphaLISA, 16 h; active compounds read low. activity change, % at 57.5 µM. 4.7% of 360,000 active; in the data active = activity change below about -50%; inconclusive = mostly about -30% to -49%; note: % is set by controls: 0 for no effect and ±100 for the full control effect
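THP-1 cells pretreated 1 hr with compounds (up to 57.5 uM final), then stimulated with LPS (250 ng/mL final) plus ATP (1.25 mM final); secreted IL-1B measured by AlphaLISA after 16 hr, decreased signal indicating inhibition.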
TDP1 cell noCPT – qHTS for Inhibitors of human tyrosyl-DNA phosphodiesterase 1 (TDP1): qHTS in cells in absence of CPT; DT40 Tdp1-/- hTDP1 cells, no CPT, ATP luminescence, 48 h; Potency, µM (titrated, usually from 46.2 µM), for the others: top-dose activity change, negative = growth inhibition, actives largely listed as inhibitors; 15% of 420,000 active; AID 686978, 2013; note: potency is the fitted concentration of half-maximal effect; % is set by controls: 0 for no effect and ±100 for the full control effect; nearly all actives have a fitted effect of over 55% in size
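Readout: luminescence from CellTiter-Glo after 30 min in the dark at RT. Cells: DT40 Tdp1-/- with stable hTDP1, 400/well. Exposure: compounds alone, ≥48 hr, 37 °C.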
TDP1 cell CPT – growth inhibition of DT40 Tdp1-/-;hTDP1 cells with camptothecin (screen for TDP1 inhibitors). 12% of 420,000 active. Potency, µM (highest dose often 46.2 µM), for the others: top-dose activity change, negative = growth inhibition, hits mostly inhibitors. chicken DT40 Tdp1-/-;hTDP1 cells + 20 nM CPT, ATP luminescence, 48 h; note: potency is the fitted concentration of half-maximal effect; % is set by controls: 0 for no effect and ±100 for the full control effect; nearly all actives have a fitted effect of over 55% in size
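Chicken DT40 Tdp1-/- cells complemented with human TDP1, 400 cells/well, exposed to compounds plus 20 nM camptothecin for at least 48 h at 37 C; viability read as ATP content by CellTiter-Glo luminescence.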
* marks the source's active call; other numbers are inactive results; i = inactive; ? = inconclusive; nt = no result given; ! = a repeat was not active. Rows were chosen to be rich in hits. Some 19% of all compounds tested hit in one or more screens of this group. Unless noted, calls come from the whole dose curve; as a rule, active = well fitted curve in the direction sought with a large enough effect; inconclusive = small, poorly fitted or top-dose-only effect, or another doubt; inactive = no such curve, though single readings can be large; an effect the other way counts as inactive or inconclusive.

SMILES	MCF10A rerep	SW480 rereplic	Chronic BCR inh	IL1B secr inh	TDP1 cell noCPT	TDP1 cell CPT
CCOc1ccc(NC(=O)NCCc2c(C)nn(C)c2C)cc1	nt	nt	nt	nt	-27%	7%
CCNS(=O)(=O)c1cccc(C(=O)c2c(C)cc3ccccn23)c1	1%	2%	-13%	-15	15µM*	?
C=C1SC(=Nc2c(C)cc(C)cc2C)N(C(=O)c2sc3ccccc3c2Cl)C12CCCCC2	-4%	-4%	4%	-9	21µM*	?
COc1ccc(CNC(=O)C2=CC(c3cccc(OC)c3)=NS(=O)(=O)N2C)cc1	nt	nt	nt	nt	9%	8%
COc1ccc(N2CCN(CCCNC(=O)Nc3ccccc3)CC2)cc1	2%	-5%	?	-19	?	?
O=C(NC1CC2CCCC(C1)N2Cc1ccc(F)cc1)c1ccc(F)cc1 (stereo not drawn)	-2%	6%	9%	-12	?	-23%
CCCN(CCC)CC(O)CN1C(=O)N(CN2C(=O)N(CC(O)CN(CCC)CCC)C(=O)C2(C)C)C(C)(C)C1=O (stereo not drawn)	1%	1%	-8%	-65*	8%	5%
c1ccc(Cc2noc(CN3CCN(CCOc4ccccc4)CC3)n2)cc1	-4%	6%	-13%	-7	-5%	-27%
S=c1[nH]nc(C2CCCCC2)n1/N=C/C(Cl)=C\c1ccccc1	?	nt	?	-19	?	-20%
O=C(c1cc(COc2ccc(F)cc2Cl)on1)N1CCN(C2CCCC2)CC1	3%	18%	0%	?	?	18µM*
O=C(Cc1cccs1)N=Nc1c(O)[nH]c2ccc(Br)cc12	-6%	13%	6%	24	?	26µM*
COc1ccc(Br)cc1CN(C)CC(=O)Nc1cc(Cl)ccc1Cl	?	4%	-4%	-19	?	-16%
COc1ccc(-c2noc(CSCC(=O)Nc3cc(OC)c(OC)c(OC)c3)n2)cc1OC	nt	nt	nt	nt	-9%	-2%
CCOC(=O)c1sc(Nc2nc3c(OC)cccc3s2)cc1C	23µM*	?	?	?	16µM*	?
Cc1ccc(C)c(OCC(O)CN2CCCCC2C)c1 (stereo not drawn)	13%	-4%	-1%	17	?	-20%
Cn1c(=O)c2c(nc(NCCCO)n2CCc2ccccc2)n(C)c1=O	-4%	-8%	-4%	25	-30%	-13%
O=C(CCl)N(c1ccc(Cl)cc1)c1c[nH]c2ccccc12	2.6µM*	21µM*	?	-109*	1.8µM*	1.8µM*
CC(C(=O)NCC(=O)Nc1ccc(F)c(F)c1F)N1CCN(c2ccc(O)cc2)CC1 (stereo not drawn)	9%	3%	0%	27	15µM*	?
CC1(C)OC(=O)C2=C(C[C@@H](CCc3ccccc3)O[C@@H]2c2ccc(Cl)cc2)O1	nt	nt	nt	-22	?	?
COc1ccc(NS(=O)(=O)c2cc(NC(=O)c3cccs3)ccc2N2CCCC2)cc1	14%	?	?	-8	21µM*	?
CC1=NN(C(=O)Cn2nc([N+](=O)[O-])c(Br)c2C)C(O)(C(F)(F)F)C1 (stereo not drawn)	5%	2%	3%	11	21µM*	23µM*
CC(C)N1CCN(C(=O)c2ccc(OC3CCN(CCc4ccccc4)CC3)cc2)CC1	?	?	-11%	i	23µM*	?
COc1cc2c(c(OC)c1OC)-c1c(cc3c(c1OC)OCO3)C[C@@H](C)[C@](C)(O)C2	nt	nt	nt	nt	?	9%
CCOC(=O)c1ccc(NC(=O)c2ncn3c2C(=O)N[C@H](C)C3)cc1	nt	nt	nt	-16	-28%	-17%
COc1cccc(/C=N/NC(=O)c2cc3c(OC)c(OC)ccc3[nH]2)c1OC	?	23µM*	?	26	2.6µM*	2.3µM*
SMILES	MCF10A rerep	SW480 rereplic	Chronic BCR inh	IL1B secr inh	TDP1 cell noCPT	TDP1 cell CPT
COc1cccc(NC(=O)Nc2nccc(C)n2)c1	9%	-5%	-11%	-5	0%	-20%
COc1ccc(NC(=O)N2CCN(c3cccc(C(F)(F)F)c3)CC2)cc1OC	5%	1%	0%	0	12µM*	?
Cc1noc(C)c1COc1cccc(C(=O)OC(C)C(=O)Nc2ccc3c(c2)OCO3)c1 (stereo not drawn)	15µM*	?	?	0	0.82µM*	1µM*
Cc1ccc(-n2cccn2)c(CN2CCCC(CNC(=O)c3ccc(F)cc3)C2)c1 (stereo not drawn)	1%	-3%	-3%	-3	12µM*	?
CCN1CCCC1CNC(=O)c1cn(CC)c2ccc(S(=O)(=O)N3CCCCCC3)cc2c1=O (stereo not drawn)	nt	nt	6%	nt	nt	nt
Cc1c(Cl)cccc1NC(=O)CSc1nc(=O)n(CCCN2CCOCC2)c2c1CCCC2	nt	nt	nt	?	?	-27%
CN(C)CCNc1ncnc2c1ncn2[C@H]1CN(Cc2ccc3c(c2)OCO3)C[C@@H](CO)O1	nt	nt	nt	-15	-26%	-29%
Cc1[nH]c2ccccc2c1/C=N/Nc1nc(Nc2ccc(F)cc2)nc(N2CCOCC2)n1	5%	1%	?	1	-24%	-21%
COc1cc(-c2nnc(SCC(=O)NC3CCCC3)n2C)cc(OC)c1O	0%	-24%	0%	14	4%	0%
O=S(=O)(c1ccc(Cl)cc1)c1nc(-c2ccco2)oc1N1CCOCC1	1%	-15%	1%	1	-7%	-5%
COc1ccccc1CNC(=O)Cn1nc(C)n2cccc2c1=O	nt	nt	nt	nt	-7%	-17%
COc1cc2c(cc1OC)[C@@H](c1ccccc1)CN(C)CC2	nt	nt	nt	nt	15µM*	-21%
CCCCNS(=O)(=O)c1ccc(Br)cc1N1CCC[C@H]1CO	4%	12%	-1%	0	-27%	-8%
O=C(/C=C/c1ccc(Cl)cc1Cl)Nc1ccncc1	-3%	43%	0%	-5	15µM*	?
CC(=O)c1c(C)[nH]c(C(=O)CN2CCN(S(=O)(=O)c3ccccc3F)CC2)c1C	11%	-1%	-1%	4	?	?
C/C(=N\Nc1cc(N2CCOCC2)nc(C)n1)c1cccc([N+](=O)[O-])c1	-14%	-69%	-29%	-16	10µM*	16µM*
COc1ccc(C2CC(=O)c3cc(-c4nc(-c5cccc(Cl)c5)cs4)c(=O)[nH]c3C2)cc1OC (stereo not drawn)	nt	nt	nt	nt	9.2µM*	?
COc1cccc(Cn2c(=O)c(C)nc3cnc(N(C)C)nc32)c1	nt	nt	nt	nt	?	16µM*
COc1ccc(NC(=O)c2sc3nc4c(cc3c2N)CN(C(C)C)CC4)c(OC)c1	nt	nt	nt	nt	?	23µM*
CC(NS(=O)(=O)c1cc2c3c(c1)CCC(=O)N3CCC2)c1ccccc1 (stereo not drawn)	2%	4%	?	9	?	-25%

Compound activity as filed in PubChem.
